High-throughput results as filed in PubChem BioAssay.
This is a sample that favours compounds with a hit; in the whole collection about 4.6% have one here.
Mdm2-MdmX inh: human Mdm2/MdmX binding inhibition; O15151+Q00987; SaOS-2 split-luciferase Mdm2/MdmX complementation, luminescence; inhibition, % at 8 µM; hit rate 3% among 330,000; AID 485346;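 active = inhibition of at least 50% at 8 µM in the primary screen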
Peg3 prom inh: inhibitors of Peg3 promoter; inhibition, % at 20 µM; AID 588405; HeLa PEG-Prom luciferase reporter, luminescence, overnight; hit rate 1.7% among 360,000;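 active = inhibition of at least 50% at 20 µM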
KKLEB cytotox: CF airway cell cytotoxicity counter-screen | KKLEB CF airway cells viability, ATPlite luminescence, overnight; active compounds read low; cells stimulated with P. aeruginosa culture filtrate | hit rate 0.36% among 360,000 | activity change (cytotoxicity), % at 5 µM;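 active = corrected activity change at or below -50% at 5 µM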
ABHD5-PLIN5 inh: ABHD5-PLIN5 protein interaction inhibition; Q00G26+Q8WTS1; Split G. princeps luciferase complementation, luminescence, 4 h; inhibition, % at 4 µM; hit rate 0.78% among 360,000;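 active = inhibition above the mean inhibition across every tested compound plus 3 SD, cut at about 22% in these data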;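 also: 0% = DMSO only wells and the 100% control is not disclosed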
Target sequence (Q00G26 whole entry, looked up): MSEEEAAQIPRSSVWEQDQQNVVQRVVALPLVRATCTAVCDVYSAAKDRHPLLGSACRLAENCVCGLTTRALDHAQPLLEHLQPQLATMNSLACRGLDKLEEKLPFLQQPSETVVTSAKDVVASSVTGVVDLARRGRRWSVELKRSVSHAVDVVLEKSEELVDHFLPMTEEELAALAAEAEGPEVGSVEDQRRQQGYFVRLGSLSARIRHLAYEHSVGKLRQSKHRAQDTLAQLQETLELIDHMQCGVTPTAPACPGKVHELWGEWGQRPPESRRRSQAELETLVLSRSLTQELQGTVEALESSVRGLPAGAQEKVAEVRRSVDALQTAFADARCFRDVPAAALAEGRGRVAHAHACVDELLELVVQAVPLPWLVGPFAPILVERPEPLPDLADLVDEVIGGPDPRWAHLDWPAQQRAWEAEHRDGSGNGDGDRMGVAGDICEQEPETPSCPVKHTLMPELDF
Target sequence (Q8WTS1 whole entry, looked up): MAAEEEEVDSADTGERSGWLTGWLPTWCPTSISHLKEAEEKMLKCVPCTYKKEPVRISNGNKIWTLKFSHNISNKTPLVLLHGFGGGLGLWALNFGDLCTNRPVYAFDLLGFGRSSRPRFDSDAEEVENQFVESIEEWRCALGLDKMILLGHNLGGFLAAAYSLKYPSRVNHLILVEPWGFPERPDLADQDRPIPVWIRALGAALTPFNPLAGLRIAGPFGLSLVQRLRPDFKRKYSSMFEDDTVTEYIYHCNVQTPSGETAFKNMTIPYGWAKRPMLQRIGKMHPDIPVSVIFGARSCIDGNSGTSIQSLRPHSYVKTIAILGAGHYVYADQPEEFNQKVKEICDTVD
HIF-2a inh: inhibitors of HIF-2a; hit rate 0.72% among 360,000; AID 624352; inhibition, % at 18.8 µM; 786-0 RCC cells HIF-2a reporter, luciferase luminescence, overnight;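 active = inhibition of the luminescence signal of 40% or more relative to plate controls, in a single-dose primary screen at 18.75 µM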
CF NFkB inh: inhibitors of cystic fibrosis induced NF-kB. hit rate 0.86% among 360,000. KKLEB NF-kB-GFP reporter, PAF-induced, GFP fluorescence overnight. AID 588850. inhibition, % at 5 µM;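 active = at least 50% inhibition at 5 µM, scaled per plate between neutral and stimulator controls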;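 also: PAF is a Pseudomonas aeruginosa culture filtrate used as stimulus; plate controls were PAF-stimulated DMSO wells for no effect and unstimulated DMSO wells for full effect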
CF NFkB inh conf: confirmation of cystic fibrosis induced NF-kB inhibitors | shares compounds with CF NFkB inh | KKLEB CF airway cells, PAF-induced NF-kB-GFP fluorescence, overnight | inhibition, % at 5 µM | hit rate 64% among 1,300 | AID 602472; in the data active = inhibition above about 40%;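 also: stimulus PAF is a Pseudomonas aeruginosa filtrate and not platelet activating factor; plate controls were DMSO wells with stimulus for no effect and unstimulated DMSO wells for full effect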
Numbers without * were called inactive; nt = no result shown.

SMILES | Mdm2-MdmX inh | Peg3 prom inh | KKLEB cytotox | ABHD5-PLIN5 inh | HIF-2a inh | CF NFkB inh | CF NFkB inh conf
COc1cc2c(cc1NC(=O)CN1CCN(S(=O)(=O)c3ccccc3F)CC1)oc1ccccc12 | 45 | 30 | -40 | -3 | 10 | 55* | 41*
CCCCc1cc(=O)oc2cc(C)cc(OCC(=O)NC(Cc3ccc(Cl)cc3)C(=O)O)c12 (stereo not drawn) | 11 | 9 | 4 | -7 | 14 | 6 | nt
O=C(N/N=C/c1coc2ccc(Cl)cc2c1=O)c1ccc(O)cc1 | 38 | 16 | -10 | 9 | 12 | 51* | 16
CC(=O)c1c(C)[nH]c(C(=O)N2CCc3ccccc32)c1C | 37 | 8 | -1 | 0 | 3 | -10 | nt
C=C1C(=O)OC2C=C(CO)CCC=C(CO)CC(OC(=O)C(C)C)C12 (stereo not drawn) | nt | 64* | -15 | 21 | 9 | 87* | 45*
C#CC1(NC(=S)Nc2cccc(OC)c2)CCCCC1 | nt | -9 | -2 | -6 | -38 | 3 | nt
C=C(C)[C@@H]1CCC2(C(=O)O)CC[C@]3(C)[C@H](CC[C@@H]4[C@@]5(C)CCC(=O)C(C)(C)[C@@H]5CC[C@]43C)[C@@H]12 (stereo partly drawn) | 36 | 8 | -17 | 2 | 8 | 63* | 64*
NC(=S)NCc1cccnc1 | -25 | 6 | 8 | 1 | -1 | -9 | nt
CN(Cc1ccccc1)c1ncnc(N)c1[N+](=O)[O-] | 42 | -5 | -9 | -3 | 11 | 67* | 61*
COc1ccc(-c2cn[nH]c2C)cc1 | 44 | -2 | -18 | -4 | 8 | 53* | 11
C#Cc1cccc(Nc2nc(NC(C)C)nc3ccsc23)c1 | nt | 39 | -20 | 1 | 22 | 50* | 36
CC(=O)[C@H]1CC[C@H]2[C@@H]3CCC4=CC(=O)CC[C@]4(C)[C@H]3[C@H](O)C[C@]12C | 5 | -7 | 15 | 1 | -4 | -29 | nt
COc1cccc(O)c1CN1CCC(C(=O)Nc2ccc(Oc3cccnc3)cc2)CC1 | 12 | 22 | -10 | 4 | 21 | 6 | nt
COc1cccc(/C=C/c2nc3c(cnn3-c3ccccc3)c(=O)[nH]2)c1 | 41 | -20 | 1 | 4 | -23 | 3 | nt
O=C(CC(=O)NN=C1CCCCCC1)NCc1cccnc1 | 0 | -5 | -9 | 4 | 14 | 18 | nt
C/C(=N/Nc1ccccc1[N+](=O)[O-])c1ccc([N+](=O)[O-])cc1 | 33 | 1 | -38 | 6 | 14 | 51* | 24
COc1ccc(S(=O)(=O)Nc2ccccn2)cc1 | 21 | 14 | 4 | 5 | 16 | -12 | nt
COc1cc(C2c3cc4c(cc3C3OC(=O)C2C3CO)OCO4)cc(OC)c1OC (stereo not drawn) | nt | -1 | -37 | 2 | 24 | 53* | 75*
O=C1C(CO)C(CO)C(CO)C1CO (stereo not drawn) | nt | 17 | -9 | 1 | 9 | -6 | nt
O=C(Nc1ccccc1)c1cc(C2CCCCN2C(=O)c2ccccc2)on1 (stereo not drawn) | nt | 12 | 8 | 0 | -2 | -34 | nt
Nc1ncnc(Sc2ccccc2)c1[N+](=O)[O-] | 14 | 21 | -2 | 5 | 6 | 52* | 22
CC(=O)OCC(=O)C1(O)CCC2C3CCC4=CC(=O)CCC4(C)C3(Cl)C(O)CC21C (stereo not drawn) | nt | -5 | 17 | 2 | 14 | 77* | -12
CC1(C)CC(=O)C(C2C3=C(CC(C)(C)CC3=O)Oc3c(Br)cc(Br)cc32)=C(O)C1 (stereo not drawn) | 33 | 39 | -6 | 0 | -4 | 56* | 57*
CCOC(=O)C1=C(CC)Nc2ccccc2N=C1NC(=O)c1oc2ccccc2c1C | -1 | 64* | -9 | -10 | 5 | 76* | 95*
